Assay [1] has as its target Lysosomal acid glucosylceramidase (Homo sapiens) (UniProt P04062). Put plainly: Glucocerebrosidase-p2 (AID 348; in the data active = potency below about 10 µM; note: potency is the fitted concentration of half-maximal effect). Particulars: purified GBA, blue fluorogenic substrate, 40 min. A digest of the protocol: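 Normal human glucocerebrosidase (0.2 nM) with blue fluorogenic substrate (80 uM final) in citrate/phosphate pH 5.9 with 10mM sodium taurocholate, 0.01% tween-20; 40 min RT, NaOH/glycine stop; fluorescence Ex 365/Em 440; AC50 from a titration from 0.6 nM upwards.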

A short description of assay [2]: AP1 Signaling Pathway (AID 357; active = well fitted curve in either direction with a large enough effect, not every such curve was filed as active;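 note: ME-180 reporter cells stimulated with EGF at its EC50 level; % is set by controls: 0 for no effect and ±100 for the full control effect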). Conditions: ME-180 AP-1-bla reporter, EGF-induced, beta-lactamase ratio, 5 h; at 7.69 µM (top of the series) unless noted. In outline: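 Modulation of EGF-driven AP-1 transcription was assessed with a beta-lactamase reporter in ME-180 cells. Compound and EC50 EGF were co-incubated 5 hours at 37 °C before 2.5-hour CCF4 loading at room temperature and dual-emission reading.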

Assay [3] in a line: NFAT Signaling Pathway (AID 444; active = well fitted curve in either direction with a large enough effect, not every such curve was filed as active;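 note: carbachol stimulus at about its EC50 of 1 µM final; % is set by controls: 0 for no effect and ±100 for the full control effect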). Particulars: Jurkat NFAT-bla M1, carbachol, beta-lactamase ratio, 5 h; at 7.69 µM (top of the series) unless noted. In outline:
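Jurkat cells with NFAT-driven β-lactamase reporter and co-expressed M1 receptor, stimulated with carbachol (final 1 uM, ~EC50), compound titration, 5 h at 37 °C. CCF4 loaded 1 h at RT; 460/530 nm ratio gave %activity and AC50.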

A short description of assay [4]: Stat Signaling Pathway (AID 446; active = well fitted curve in either direction with a large enough effect, not every such curve was filed as active;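 note: ME-180 cervical cancer cells given 40 pM IL-6 alongside compound; SIE-controlled beta-lactamase reporter measured as 460/530 nm FRET emission ratio; % is set by controls: 0 for no effect and ±100 for the full control effect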). Particulars: ME-180 (cervical carcinoma) SIE beta-lactamase reporter, IL-6 stimulated, 5 h; at 7.69 µM (top of the series) unless noted. In outline:
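FRET read-out (405 nm excitation, 460/530 nm emission) of a beta-lactamase reporter under a STAT-inducible element in ME-180 cervical carcinoma cells. Cells with compound receive 40 pM IL-6 for 5 h. Values are normalised to AC90 stimulation and AC90 JAK-inhibitor controls.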

The target of assay [5] is Glucocorticoid receptor (Homo sapiens) (UniProt P04150). Kind of assay: GR-GFP Redistribution (AID 450;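 active = compounds whose dose series gives a full or clear partial fitted curve of increased nuclear translocation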; note: potency is the fitted concentration of half-maximal effect). Particulars: U2OS GR-GFP nuclear translocation, laser cytometry, 2 h.
Chain of Glucocorticoid receptor (Homo sapiens) (P04150 whole entry, looked up, the tested form may be a part): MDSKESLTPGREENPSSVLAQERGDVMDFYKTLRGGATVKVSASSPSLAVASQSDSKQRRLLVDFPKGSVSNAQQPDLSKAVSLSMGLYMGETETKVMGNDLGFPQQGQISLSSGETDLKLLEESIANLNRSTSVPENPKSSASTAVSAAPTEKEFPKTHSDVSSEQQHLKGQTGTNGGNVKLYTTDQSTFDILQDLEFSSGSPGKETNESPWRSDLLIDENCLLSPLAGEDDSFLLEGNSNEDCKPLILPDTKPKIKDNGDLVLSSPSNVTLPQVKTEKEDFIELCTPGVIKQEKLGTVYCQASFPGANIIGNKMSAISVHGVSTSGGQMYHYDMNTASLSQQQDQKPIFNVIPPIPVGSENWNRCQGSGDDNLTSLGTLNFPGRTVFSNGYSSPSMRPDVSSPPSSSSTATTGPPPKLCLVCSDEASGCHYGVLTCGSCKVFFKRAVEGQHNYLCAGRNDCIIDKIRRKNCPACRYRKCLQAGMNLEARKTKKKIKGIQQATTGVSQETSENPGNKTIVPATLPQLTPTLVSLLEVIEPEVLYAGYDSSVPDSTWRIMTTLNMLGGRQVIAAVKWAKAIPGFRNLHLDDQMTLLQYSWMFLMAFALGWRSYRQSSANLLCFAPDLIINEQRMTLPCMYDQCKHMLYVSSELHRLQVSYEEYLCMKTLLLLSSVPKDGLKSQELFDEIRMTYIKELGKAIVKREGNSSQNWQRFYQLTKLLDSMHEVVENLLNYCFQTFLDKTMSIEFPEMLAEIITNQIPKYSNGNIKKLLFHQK
Assay [6] shares this target. Kind of assay: GR-EFC Redistribution (AID 451; calls by dose curve; note: potency is the fitted concentration of half-maximal effect). Conditions: CHO-K1 GR-EFC translocation, beta-gal luminescence, 2 h. A digest of the protocol: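 CHO-K1 cells expressing nuclear EA and GR-ED fragments of b-gal; compounds titrated up to 46 uM final, 2 h at 37 C. GR nuclear translocation read as complemented b-gal luminescence after 1 h RT detection.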
Assay [7] deals with 3',5'-cyclic-AMP phosphodiesterase 4B (Homo sapiens) (UniProt Q07343). Put plainly: qHTS Assay for Inhibitors of PDE-IV (AID 607; active = well fitted activation curve with a large enough effect in the main read-out, with a control signal flat, not every such curve was filed as active; note: % of control where 0% means no effect). Conditions: HEK293 ACTOne CNG channel cells, membrane potential fluorescence; series mostly up to 22.9 µM. A digest of the protocol: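 Cell-based read-out of cAMP via a modified cyclic nucleotide-gated channel and membrane potential dye (535/590 nm) in HEK293 cells expressing PDE4 endogenously. Compounds tested up to 22.9 uM final; 100 uM RO 20-1724 reference.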
Chain of 3',5'-cyclic-AMP phosphodiesterase 4B (Homo sapiens) (Q07343 whole entry, looked up): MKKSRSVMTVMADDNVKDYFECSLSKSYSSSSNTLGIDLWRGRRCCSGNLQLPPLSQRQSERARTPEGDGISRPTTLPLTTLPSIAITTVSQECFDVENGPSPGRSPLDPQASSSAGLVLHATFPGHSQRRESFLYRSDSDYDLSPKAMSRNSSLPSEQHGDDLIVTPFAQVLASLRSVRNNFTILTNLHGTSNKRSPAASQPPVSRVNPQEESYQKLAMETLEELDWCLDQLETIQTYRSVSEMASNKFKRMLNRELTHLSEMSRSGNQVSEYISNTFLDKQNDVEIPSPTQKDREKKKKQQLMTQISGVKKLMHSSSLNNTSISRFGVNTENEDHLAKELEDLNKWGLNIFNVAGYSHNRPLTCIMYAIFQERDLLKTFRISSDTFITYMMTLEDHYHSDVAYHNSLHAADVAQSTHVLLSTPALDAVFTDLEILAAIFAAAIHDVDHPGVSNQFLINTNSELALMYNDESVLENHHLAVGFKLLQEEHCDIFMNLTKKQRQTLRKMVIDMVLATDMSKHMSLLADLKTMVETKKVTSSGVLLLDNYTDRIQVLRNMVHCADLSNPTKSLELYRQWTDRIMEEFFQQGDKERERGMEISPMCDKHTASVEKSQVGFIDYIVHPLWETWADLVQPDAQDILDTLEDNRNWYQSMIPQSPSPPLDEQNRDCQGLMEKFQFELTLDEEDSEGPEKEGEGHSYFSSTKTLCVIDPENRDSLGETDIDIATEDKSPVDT
In general terms: Quantitative high-throughput screening tests each substance at several concentrations.

In assay [8] the target is Cytochrome P450 3A4 (Homo sapiens) (UniProt P08684). Kind of assay: qHTS Assay for Activators of Cytochrome P450 3A4 (AID 885). Note: nearly all actives have a fitted effect of over 65% in size. Conditions: recombinant CYP3A4, Luciferin-PPXE luminescence, 60 min; series mostly up to 57.1 µM. In outline: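 Luminescent readout of luciferin formed from 25 uM Luciferin-PPXE (KM level) by 20 nM CYP3A4 in 200 mM KPO4, with 60 min NADPH-driven reaction at room temperature after 10 min compound exposure. Ketoconazole (57 uM) defined 100% inhibition.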
Chain of Cytochrome P450 3A4 (Homo sapiens) (P08684 whole entry, looked up): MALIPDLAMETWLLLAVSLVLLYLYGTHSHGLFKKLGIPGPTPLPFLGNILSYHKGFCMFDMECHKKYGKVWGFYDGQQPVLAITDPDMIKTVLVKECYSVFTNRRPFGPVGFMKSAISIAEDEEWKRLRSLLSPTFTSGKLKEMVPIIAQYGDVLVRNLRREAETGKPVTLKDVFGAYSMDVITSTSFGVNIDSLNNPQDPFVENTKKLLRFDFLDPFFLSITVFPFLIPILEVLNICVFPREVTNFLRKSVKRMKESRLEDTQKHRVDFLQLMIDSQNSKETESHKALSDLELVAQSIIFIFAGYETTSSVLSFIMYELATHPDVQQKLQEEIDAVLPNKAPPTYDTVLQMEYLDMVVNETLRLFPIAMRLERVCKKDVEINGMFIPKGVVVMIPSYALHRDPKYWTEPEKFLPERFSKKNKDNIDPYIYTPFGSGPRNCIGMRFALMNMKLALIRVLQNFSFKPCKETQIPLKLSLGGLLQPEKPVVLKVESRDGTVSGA

The target in assay [9] is Dual specificity protein kinase CLK4 (Homo sapiens) (UniProt Q9HAZ1). Kind of assay: qHTS Assay for Inhibitors of CDC-like Kinase 4 (Kinase-Glo Assay) (AID 1770). Note: % is set by controls: 0 for no effect and ±100 for the full control effect; nearly all actives have a fitted effect of over 65% in size. Conditions: recombinant Clk4, Kinase-Glo ATP depletion luminescence; series mostly up to 66.7 µM. In outline: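 Recombinant human Clk4 (25 nM) phosphorylated RS repeat peptide (100 uM) with 1 uM ATP in Tris pH 7.5/MgCl2/EGTA/DTT/Triton buffer for 4.5 h at room temperature. Residual ATP was quantified by Kinase-Glo luciferase luminescence.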
Chain of Dual specificity protein kinase CLK4 (Homo sapiens) (Q9HAZ1 whole entry, looked up): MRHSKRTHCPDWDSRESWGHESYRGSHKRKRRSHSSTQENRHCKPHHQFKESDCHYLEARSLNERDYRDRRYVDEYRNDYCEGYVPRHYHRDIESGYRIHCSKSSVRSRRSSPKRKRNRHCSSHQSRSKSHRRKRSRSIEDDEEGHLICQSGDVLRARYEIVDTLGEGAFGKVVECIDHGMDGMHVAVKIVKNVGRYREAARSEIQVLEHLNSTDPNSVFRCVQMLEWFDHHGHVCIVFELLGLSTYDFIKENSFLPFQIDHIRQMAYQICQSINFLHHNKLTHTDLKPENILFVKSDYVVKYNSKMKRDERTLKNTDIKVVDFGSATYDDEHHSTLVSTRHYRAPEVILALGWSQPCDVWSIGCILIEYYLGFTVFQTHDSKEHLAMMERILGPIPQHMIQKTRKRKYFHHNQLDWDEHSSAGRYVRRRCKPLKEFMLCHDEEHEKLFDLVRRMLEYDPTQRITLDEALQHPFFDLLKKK

Assay [10] has the same target. Put plainly: qHTS Assay for Inhibitors of CDC-like Kinase 4 (ADP-Glo Assay) (AID 1771). Note: % is set by controls: 0 for no effect and ±100 for the full control effect; nearly all actives have a fitted effect of over 70% in size. Conditions: recombinant CLK4, ADP-Glo luminescence; series mostly up to 80 µM. A digest of the protocol:
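Compounds are pin-transferred onto substrate mix (100 uM RS peptide, 1 uM ATP), then 25 nM Clk4 is added. After 1 hr at room temperature, ADP-Glo reagent runs 45 min, detection reagent 30 min, then luminescence is read.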

The target is the same in assay [11]. Put plainly: qHTS Assay for Inhibitors of CDC-like Kinase 4 (ADP-FP Assay) (AID 1795). Note: % is set by controls: 0 for no effect and ±100 for the full control effect; nearly all actives have a fitted effect of over 60% in size. Particulars: Transcreener ADP fluorescence polarization; series mostly up to 50 µM. A digest of the protocol: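 Recombinant human Clk4 (6.25 nM) phosphorylated RS repeat peptide (100 uM) with 1 uM ATP in Tris pH 7.5/MgCl2/EGTA/DTT/Triton buffer for one hour. ADP was quantified by Transcreener competitive fluorescence polarization against an ADP calibration curve.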

Assay [12] concerns the target Ubiquitin carboxyl-terminal hydrolase 1 (Homo sapiens) (UniProt O94782). Kind of assay: Inhibitors of USP1/UAF1: Pilot qHTS (AID 504865).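 Note: rhodamine fluorescence freed from ubiquitin-rhodamine substrate followed over time; top concentration of the series differs between compounds; % is set by controls: 0 for no effect and ±100 for the full control effect; nearly all actives have a fitted effect of over 35% in size.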 Conditions: purified USP1/UAF1, Ub-rhodamine cleavage fluorescence; series mostly up to 54.9 µM. A digest of the protocol: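 USP1/UAF1 complex (1nM) preincubated with compound 15 min at room temperature, then Ub-Rho substrate (150nM final) added. Fluorescence read kinetically at 480/540 nm, 6 reads every 60 seconds. Buffer: 50mM HEPES pH 7.8, 0.5mM EDTA, 0.1 mg/ml BSA, 1mM TCEP, 0.01% Tween-20.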

Assay [13] in a line: Primary qHTS for small molecule stabilizers of the endoplasmic reticulum resident proteome: Secreted ER Calcium Modulated Protein (SERCaMP) assay (AID 1508630). Note: % is set by controls: 0 for no effect and ±100 for the full control effect. Conditions: SH-SY5Y GLuc-SERCaMP (Gaussia luciferase released on ER calcium loss) secretion, thapsigargin, luminescence; series mostly up to 38.4 µM. In outline:
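The SH-SY5Y reporter protocol was run at 3 concentrations up to 38.3 uM (primary) or 11 concentrations (follow-up): 16 h compound, 100 nM thapsigargin for 4 h, then extracellular luciferase luminescence.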

Assay [14] deals with Mitogen-activated protein kinase 10 (Mus musculus) (UniProt Q61831). Kind of assay: JNK3 AlphaScreen Assay (AID 530; active = well fitted curve in either direction with a large enough effect, not every such curve was filed as active). Conditions: JNK3 lysate, c-Jun phosphorylation; series mostly up to 57.1 µM. A digest of the protocol:
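Activity was read by AlphaScreen after JNK3-containing HepG2 lysate (cytokine pre-activated) phosphorylated biotinylated GST-cJun with 10 uM ATP at room temperature. Phospho-Ser73 cJun antibody with Protein-A acceptor beads provided detection.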
(Bead proximity is the source of the signal in Alpha formats.)

The target in assay [15] is Cytochrome P450 3A4 (Homo sapiens) (UniProt P08684). Put plainly: qHTS Assay for Inhibitors and Substrates of Cytochrome P450 3A4 (AID 884). Note: potency is the fitted concentration of half-maximal effect; nearly all actives have a fitted effect of over 50% in size. Conditions: recombinant CYP3A4, Luciferin-PPXE luminescence; series mostly up to 57.1 µM. A digest of the protocol: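 Luminescent readout of luciferin produced by CYP3A4 (20 nM) dealkylation of Luciferin-PPXE, 25 uM (its KM). NADPH-driven reaction ran 60 min at RT after 10 min compound preincubation; data scaled to 57 uM ketoconazole as 100% inhibition.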

A number with no mark means an inactive call. Records with an inconclusive call do not appear. The source made the active and inactive calls. Unless noted, calls come from the whole dose curve; as a rule, active = well fitted curve in the direction sought with a large enough effect; inconclusive = small, poorly fitted or top-dose-only effect, or another doubt; inactive = no such curve, though single readings can be large; an effect the other way counts as inactive or inconclusive.

Chain of Lysosomal acid glucosylceramidase (Homo sapiens) (P04062 whole entry, looked up): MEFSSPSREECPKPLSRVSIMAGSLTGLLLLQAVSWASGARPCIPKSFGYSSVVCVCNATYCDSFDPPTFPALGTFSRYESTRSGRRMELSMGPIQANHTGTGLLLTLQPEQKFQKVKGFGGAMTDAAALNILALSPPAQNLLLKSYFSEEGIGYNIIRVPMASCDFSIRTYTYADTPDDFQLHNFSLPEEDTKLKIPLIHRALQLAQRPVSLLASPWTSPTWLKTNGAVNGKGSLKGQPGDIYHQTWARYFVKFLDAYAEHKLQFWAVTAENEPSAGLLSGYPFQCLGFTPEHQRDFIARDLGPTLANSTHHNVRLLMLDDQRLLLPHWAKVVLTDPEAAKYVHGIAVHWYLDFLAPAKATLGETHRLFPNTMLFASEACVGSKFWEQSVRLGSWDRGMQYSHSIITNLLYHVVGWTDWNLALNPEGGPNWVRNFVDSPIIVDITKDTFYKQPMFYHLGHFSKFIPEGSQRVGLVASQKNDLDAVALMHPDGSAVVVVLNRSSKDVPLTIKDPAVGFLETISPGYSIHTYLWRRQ
Chain of Ubiquitin carboxyl-terminal hydrolase 1 (Homo sapiens) (O94782 whole entry, looked up): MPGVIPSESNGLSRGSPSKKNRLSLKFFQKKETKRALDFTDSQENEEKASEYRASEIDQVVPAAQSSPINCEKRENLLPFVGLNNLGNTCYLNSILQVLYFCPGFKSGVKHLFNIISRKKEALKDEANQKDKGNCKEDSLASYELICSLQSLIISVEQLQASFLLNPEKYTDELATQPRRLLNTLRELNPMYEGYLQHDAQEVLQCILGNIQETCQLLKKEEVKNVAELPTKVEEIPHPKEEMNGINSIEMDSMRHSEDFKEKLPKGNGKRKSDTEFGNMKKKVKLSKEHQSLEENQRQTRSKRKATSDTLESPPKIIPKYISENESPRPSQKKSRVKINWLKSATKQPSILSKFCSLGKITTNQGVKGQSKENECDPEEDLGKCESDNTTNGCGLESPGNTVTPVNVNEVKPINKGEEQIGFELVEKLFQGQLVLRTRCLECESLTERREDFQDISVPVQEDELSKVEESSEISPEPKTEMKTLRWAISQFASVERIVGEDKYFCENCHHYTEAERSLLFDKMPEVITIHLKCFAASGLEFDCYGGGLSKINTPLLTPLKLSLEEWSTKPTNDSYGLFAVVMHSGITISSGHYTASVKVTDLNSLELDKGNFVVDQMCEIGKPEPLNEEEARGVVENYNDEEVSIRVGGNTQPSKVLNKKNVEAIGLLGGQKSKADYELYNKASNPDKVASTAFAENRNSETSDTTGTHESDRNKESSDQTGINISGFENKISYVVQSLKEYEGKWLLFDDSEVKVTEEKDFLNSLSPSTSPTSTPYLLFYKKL

Consider `CN(C)c1ncc2nc(-c3cccs3)c(=O)n(C)c2n1`, for which the Potency in [1] was more than 11.4 µM; in assay [5], more than 9.22 µM; in assay [6] it was more than 46 µM. In addition, the activity change, negative = inhibition in [2] was 1.79%; in assay [3] it was -2.27%. Also, the activity, negative = inhibition in assay [4] is 23.5%. Also, the Potency result in assay [7], in assay [8], in assay [9], in assay [10], in [11] and in [12] was “inactive” throughout. The result in assay [13] was inactive.
Consider `Cc1cnc(CNc2ncncc2-c2cccc(NS(C)(=O)=O)c2)cn1`, for which the Potency in assay [1] was more than 11.4 µM; in [5] it was more than 46 µM; in assay [6], more than 46 µM; in [15], 3.16 µM (active). Moreover, the activity change, negative = inhibition in [2] was 3.85%; in assay [3], -0.565%. Besides, the activity, negative = inhibition in assay [4] was 13.1%. Also, the Potency entry in [14], in assay [7], in [8], in assay [9], in assay [10] and in [11] was “inactive” in each case. For the same compound, the Potency entry in [12] was “inactive”. Also, the outcome in assay [13] was inactive.
On to `O=c1c(-c2ccc(F)cc2)nc2cncnc2n1Cc1ccccc1`, for which the Potency is more than 11.4 µM in assay [1], more than 9.22 µM in assay [5] and more than 46 µM in assay [6]. For the same compound, the activity change, negative = inhibition in [2] is -5.88%; in assay [3], -16.1%. In [4], the activity, negative = inhibition was 9.13%. Moreover, the Potency entry in assay [14], in assay [9], in assay [10], in [11] and in assay [12] was “inactive” in each case. Also, the outcome in assay [13] was inactive.
With `COc1cccc(-c2cncnc2Nc2ccccc2)c1`, the values for the Potency in [1], in assay [5] and in assay [6] were more than 11.4 µM, more than 46 µM and more than 46 µM, respectively. Also, the activity change, negative = inhibition is -6.33% in [2] and 0.84% in assay [3]. Besides, the activity, negative = inhibition in assay [4] is -2.57%. Further, the Potency entry in [14], in [9], in [10], in [11] and in assay [12] was “inactive” in each case. Moreover, the outcome in assay [13] was inactive.
With `O=c1c(-c2ccc(F)cc2)nc2cncnc2n1Cc1ccc(F)cc1`, the Potency in assay [1] was more than 11.4 µM; in assay [5] it was more than 9.22 µM; in assay [6], more than 46 µM. Moreover, the activity change, negative = inhibition in assay [2] was -9.76%; in [3], -10%. The activity, negative = inhibition in [4] was -2.38%. For the same compound, the Potency entry in [14], in assay [7], in assay [9], in [10], in [11] and in assay [12] was “inactive” throughout. Besides, the result in [13] was inactive.
For the compound `COc1ncc2nc(-c3ccc(Cl)cc3)c(=O)n(C)c2n1`, the Potency is more than 11.4 µM in assay [1], more than 9.22 µM in assay [5] and more than 46 µM in [6]. The activity change, negative = inhibition in [2] was -10.2%; in [3] it was 8.73%. In assay [4], the activity, negative = inhibition is 1.71%. Also, the Potency result in [14], in assay [7], in assay [8], in assay [9], in assay [10] and in assay [11] was “inactive” in each case. The Potency entry in assay [12] was “inactive”. Moreover, the result in [13] was inactive.
As to `COc1ccccc1-c1cncnc1Nc1ccccc1`, the Potency in assay [1] is more than 11.4 µM; in assay [5] it was more than 46 µM; in assay [6] it was more than 46 µM. Also, the activity change, negative = inhibition was -6.14% in assay [2] and -4.57% in assay [3]. For the same compound, in [4], the activity, negative = inhibition is 5.08%. Besides, the Potency entry in [14], in assay [7], in [9], in assay [10], in assay [11] and in assay [12] was “inactive” in each case. Also, the result in assay [13] was inactive.

Source of the values: PubChem BioAssay (NCATS).
